Screens deposited in PubChem BioAssay by National Center for Advancing Translational Sciences (NCATS).
This excerpt belongs to a sample that is enriched for hits.
CHX counter = Cycloheximide Counterscreen for Small Molecule Inhibitors of Shiga Toxin | actives 12% (n = 300,000) | AID 2314, 2010 | max response, % | cell reporter, cycloheximide protein synthesis inhibition counterscreen; in the data active means max response mostly above about 13%, no sharp cut-off; inactive means mostly below about 14%; further: read at 38.3 µM for the half of the compounds with a filed dose; 0% is about no effect
NS1 inh = qHTS Assay for Inhibitors of Influenza NS1 Protein Function. actives 0.4% (n = 270,000). Potency, µM (top dose mostly 46.1 µM), for inactives: at the top dose activity, positive = more growth. AID 2326, 2010; calls by dose curve; further: potency means the concentration at half of the fitted maximal effect; actives are rising curves; nearly all actives have a fitted effect of over 50% in size
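Recovery from NS1-induced slow growth read by OD600 in budding yeast switched to galactose assay medium (pH 6.0, -URA) at 1:100 dilution. Compound 23 nl per well; the matching strain lacking NS1 serves as control.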
AmpC inh detg = qHTS Inhibitors of AmpC Beta-Lactamase (assay with detergent); P00811; AmpC hydrolysis of nitrocefin, absorbance 480 nm, 0.01% Triton; Potency, µM (top dose mostly 114 µM), for the others: at the highest dose activity change, negative = inhibition, most hits filed as inhibitors; actives 0.041% (n = 370,000);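 further: potency means the concentration at half of the fitted maximal effect; 0% = no-compound wells and -100% = no-enzyme wells; nearly all actives have a fitted effect of over 25% in size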
Target sequence (P00811 whole entry, looked up): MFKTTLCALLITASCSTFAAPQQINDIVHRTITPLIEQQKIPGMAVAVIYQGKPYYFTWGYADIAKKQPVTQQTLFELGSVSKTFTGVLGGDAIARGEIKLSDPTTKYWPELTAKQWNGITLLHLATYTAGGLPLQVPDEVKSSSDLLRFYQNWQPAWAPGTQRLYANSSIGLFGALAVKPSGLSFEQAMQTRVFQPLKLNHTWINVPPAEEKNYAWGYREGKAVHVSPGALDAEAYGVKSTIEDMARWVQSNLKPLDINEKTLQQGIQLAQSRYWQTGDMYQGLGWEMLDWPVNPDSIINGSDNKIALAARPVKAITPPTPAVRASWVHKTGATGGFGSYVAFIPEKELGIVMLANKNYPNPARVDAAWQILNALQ
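AmpC (5.3 nM in the dispensed reagent) in 20 mM phosphate pH 7.0 with 0.01% (detergent screen) or 0.0001% Triton X-100 was preincubated with compounds for 15 min at room temperature. Nitrocefin was then added from an 800 uM solution, and hydrolysis was followed at 480 nm.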
Shiga toxin inh = A qHTS for Small Molecule Inhibitors of Shiga Toxin. Vero cells, Shiga toxin protein synthesis inhibition reporter. inhibition, % at 38.7 µM. actives 9.2% (n = 290,000); in the data active means inhibition mostly above about 28%, no sharp cut-off; inactive means mostly below about 43%; further: 0% is about no effect
AmpC no deterg = qHTS Inhibitors of AmpC Beta-Lactamase (assay without detergent); AmpC nitrocefin hydrolysis, absorbance 480 nm, 0.0001% Triton; Potency, µM (series often up to 57.1 µM), for inactives: top-dose activity change, negative = inhibition, most hits filed as inhibitors; actives 0.52% (n = 330,000);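 further: potency means the concentration at half of the fitted maximal effect; plate controls were no compound for no effect and no enzyme for full effect; nearly all actives have a fitted effect of over 20% in size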
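20 mM phosphate pH 7.0 + 0.01% (detergent screen) or 0.0001% Triton X-100; 5.3 nM AmpC reagent; cpd preinc 15 min RT; nitrocefin (800 uM stock) to start; A480 q20 s × 4 min; Activity was normalised to no-enzyme and no-compound control wells.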
An asterisk follows results filed as active; i = inactive; ? = inconclusive; . = no result shown; + = active, no number; [ ] = another dose, or the depositor's remark. Unless noted, the call rests on the fitted dose curve; in most records, active means well fitted curve in the direction sought with a large enough effect; inconclusive means small, poorly fitted or top-dose-only effect, or another doubt; inactive means no such curve, though single readings can be large; an effect the other way counts as inactive or inconclusive.

SMILES	CHX counter	NS1 inh	AmpC inh detg	Shiga toxin inh	AmpC no deterg
CCCCOc1ccc(C(=S)N2CCC(C(N)=O)CC2)cc1	38.4*	.	-8.2%	104.8*	12.4%
CC(C)c1nnc(SCC(=O)Nc2ccc3c(c2)OCO3)n1C	-1.7	4.6%	-0.9%	14.9	-13.0%
CC(C)COC(=O)NCCCOC(=O)Nc1ccccc1	36.6*	?	9.3%	16.2	0.8%
COc1ccccc1C(=O)Nc1ccc(-c2cc(C(F)(F)F)nn2-c2ccccc2)cc1	.	.	-3.8%	.	.
CCC(=O)Nc1cccc(NC(=S)NC(=O)c2ccc(Cl)cc2Cl)c1	42.4*	21.6%	-8.2%	23.4	-25.7%
COc1ccc2nc(NC(=O)c3cc(=O)c4ccccc4o3)sc2c1	.	.	12.1%	.	.
Cc1ccc(CNC(=O)C(=O)NCC(c2cccnc2)N2CCN(c3ccc(F)cc3)CC2)cc1 (stereo not drawn)	.	.	13.3%	.	.
CCCCSc1nc(NCc2ccco2)c2c3c(sc2n1)COC(C)(C)C3	44.3*	14.3%	1.3%	69.8*	2.0%
Cc1cc(Cl)c2oc(C(=O)N(CCO)Cc3ccccc3)c(C)c2c1	20.6*	-20.4%	2.5%	64.3*	136.5%
COc1cccc2cc(C(=O)NCc3ccccn3)c(=O)oc12	23.0*	-3.4%	?	37.6	-14.9%
Cc1cn2c(=O)c(C(=O)NCc3ccc4c(c3)OCO4)cnc2s1	.	.	-6.5%	.	-20.9%
CCC(C)NC(=O)Cn1ccc2cc(S(=O)(=O)N3CCCCCC3)ccc21 (stereo not drawn)	3.3	-0.1%	3.8%	-10.9	0.2%
O=C(CN1CCSCC1)N/N=C/c1cccc(Cl)c1	14.6*	.	?	11.1	-12.5%[11.4 µM]
Cc1ccc(NC(=O)NCCc2c(C)nn(C)c2C)cc1Cl	.	.	-7.0%	.	.
CC(=O)C1C(c2ccc(F)cc2)C2C(C)=NN=C2CC1(C)O (stereo not drawn)	1.9	14.7%	-0.6%	22.9	-7.6%
CCNC(=O)CC1SC(=Nc2cccc3ccccc23)N(C)C1=O (stereo not drawn)	-2.4	0.1%	-2.8%	-8.3	-5.8%
CCN(C(=O)Cn1nnc2sc3c(c2c1=O)CCC(C(C)(C)C)C3)c1cccc(C)c1 (stereo not drawn)	.	.	13.9%	.	.
COc1cccc(/C=C/c2nc(C#N)c(N3CCN(C)CC3)o2)c1	.	.	25.6%	.	.
Cc1ccc(NC(=O)CSc2ccc(C(N)=O)cc2[N+](=O)[O-])cc1	27.3	-12.0%	3.7%	43.1*	-16.1%
COc1ccc(Nc2nc3ccccc3n3cnnc23)cc1	-2.0	-48.0%	-6.0%	-6.8	41.1%
Cc1ccccc1Nc1nccc(N(C)C)c1C#N	-1.2	7.9%	8.4%	7.7	-13.8%
COc1ccc(CNC(=O)C(C)N2CCN(c3ccc(C(C)=O)cc3)CC2)cc1 (stereo not drawn)	17.1*	12.1%	-1.6%	35.5	34.4%
O=C1/C(=C\c2cc([N+](=O)[O-])ccc2O)SC(=S)N1Cc1ccc(Cl)cc1	-2.1	-52.2%	2.5%	-3.1	3.55µM*
O=C1CCC(CCC(=O)N2CCCC(C(=O)c3cccc(C(F)(F)F)c3)C2)=NN1 (stereo not drawn)	11.1*	-0.3%	3.3%	14.7	12.8%
Cc1cc(C)nc(NC(=O)Nc2ccc3c(c2)OCO3)c1	47.2*	.	2.8%	64.6*	-22.4%
SMILES	CHX counter	NS1 inh	AmpC inh detg	Shiga toxin inh	AmpC no deterg
O=C(NC(=S)N1CCN(c2ccc(C(F)(F)F)cc2[N+](=O)[O-])CC1)c1cccs1	-3.0	19.1%	-0.8%	-7.5	14.1µM*
COc1ccc(C(=O)NC(=O)NC2(C(Cl)(Cl)Cl)OCCO2)cc1	51.5*	2.2%	9.3%	76.0*	-8.9%
Cc1cc([N+](=O)[O-])ccc1N=Nc1c(N)[nH]n(-c2ccccc2)c1=O	15.4	.	-11.6%	12.9	-24.0%
Cc1c(NS(=O)(=O)c2ccc(Br)cc2)c(=O)n(-c2ccccc2)n1C	16.7*	3.7%	6.0%	17.6	-12.0%
Cc1cccc(-c2nnn(CC/C(N)=N/O)n2)c1	22.9*	-10.5%	-2.2%	+	-3.2%
COc1cccc(-c2nn3c(-c4ccccn4)nnc3s2)c1	15.2*	1.4%	-15.9%	42.1	14.4%
O=C(O)CCSc1nc(C(F)(F)F)cc(=O)n1-c1ccccc1	-3.4	-2.0%	1.1%	-2.3	-14.9%
COc1ccc(C(=O)COC(=O)c2cccs2)cc1	.	.	.	.	-11.1%
Cc1nc2ccccc2c(=O)n1/N=C/c1ccccc1Cl	32.7*	-30.2%	-8.4%	72.0*	-16.4%
CCCCNC(=O)CC1NCCNC1=O (stereo not drawn)	-3.6	0.5%	-1.5%	-15.1	40.0%
O=C(Nc1ccnn1C1CCN(Cc2cccc(OCCO)c2)CC1)C1CC1	-0.9	-0.4%	0.6%	-24.9	2.0%
Cc1nc(NC(=O)/C=C/c2ccccc2)sc1C(=O)Nc1cccc(Cl)c1	-2.1	5.3%	-13.2%	-15.0	?
COC(=O)Cc1c(C)c2ccc(OC3CCCCC3=O)cc2oc1=O (stereo not drawn)	38.5*	1.6%	-1.8%	29.9*	-5.4%
Cc1cc2oc(=O)cc(-c3ccccc3)c2c(C)c1-c1cccc(N)c1	5.0	.	.	i	.
N#C/C(=C/c1ccc(F)cc1)c1nnc(NC(=O)c2ccccc2)s1	6.3	-2.9%	-1.0%	-4.7	-18.9%
Cc1csc(NC(=O)c2nc3nccc(C)n3n2)n1	18.3*	-3.2%	?	71.9*	-9.3%
O=C(Nc1ccc(Cl)c(Cl)c1)c1ccco1	48.4*	-142.9%	-8.5%	49.8*	-13.7%
Cc1ccc(N(C)C(=O)C2CCN(S(=O)(=O)c3c(C)noc3/C=C/c3c(C)cc(C)cc3C)CC2)cc1	.	.	-9.2%	.	.
O=C(COc1ccc(Cl)cc1)Nc1ccc(-c2nc3ccccc3s2)c(O)c1	.	.	11.9%	.	.
C=CCn1cnc2c(sc3nc(C)cc(C)c32)c1=O	13.3	-1.4%	8.9%	21.6	35.1%
CCOC(=O)c1cnc2cc(C(F)(F)F)ccc2c1Nc1ccc(F)cc1F	.	.	3.1%	.	.
Cc1ccc2[nH]c(C)c(/C=N/Nc3nc4ccccc4s3)c2c1	51.3*	10.1%	?	39.3	-25.6%
CCCCOC(=O)CSc1nc2c(cc1C#N)C(=O)CC(C)(C)C2	46.6*	-33.3%	4.0%	+	12.1%
COc1ccc(N(CC(=O)N2CCN(c3ccc(F)cc3)CC2)S(=O)(=O)c2c(C)nn(C)c2C)cc1	.	.	-4.6%	.	.
CCCCCCN(C(=O)CCCCCN1C(=O)NC(c2ccc(C(C)(C)C)cc2)C(C(=O)OCc2ccccc2)=C1C)C(C(=O)NCCCC)c1ccc(OCC(=O)OC)c(C(=O)OC)c1 (stereo not drawn)	-2.6	8.91µM*	-3.8%	-3.4	71.6%
SMILES	CHX counter	NS1 inh	AmpC inh detg	Shiga toxin inh	AmpC no deterg
O=C(CN1CCN(S(=O)(=O)c2cccc(F)c2)CC1)Nc1ccnn1C1CCCC1	.	.	-0.5%	.	14.0%
O=C(CSc1nc2ccccc2[nH]1)c1ccc2c(c1)OCO2	57.2*	-11.1%	-3.5%	91.0*	-23.5%
O=S(=O)(Nc1cccc(-c2cn3cccnc3n2)c1)c1ccc(Cl)cc1	-1.9	-2.4%	1.0%	-5.1	-20.8%
Cc1ccc(C(=O)N(C)c2ccc(OCC(=O)N3c4ccc(C)cc4C4CN(C)CCC43)cc2)cc1 (stereo not drawn)	36.7*	10.1%	-5.3%	50.9	149.6%
COc1ccccc1/C=C/C(=O)NCC(=O)N/N=C/c1cccnc1	-1.0	7.7%	5.3%	16.8	-29.8%
Cc1cc(C(=O)N/N=C/c2cccc(OC(=O)c3cccc(Br)c3)c2)n[nH]1	15.0	4.3%	-8.5%	23.1*	-46.7%
